According to PubChem BioAssay AID449762 (Southern Research Specialized Biocontainment Screening …, 2010):
The campaign covered roughly 330,000 compounds. About 1,900 (0.58%) were called active. Not shown: some 4% with an inconclusive outcome. A selection follows. Potency and affinity values are given separately. Unmarked numbers belong to inactive results. Cut-off read from the data, not from the text of the source: inconclusive = inhibition above about 70% without an active follow-up result; inactive = below that.

Experiment: M. tuberculosis growth inhibition, HTS (AID 449762);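 note: bacterial growth assessed after seven days of incubation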
Conditions: M. tuberculosis H37Rv growth inhibition, 7H9 media; at 25 µM; hits give high values
With `Cc1cc(=O)[nH]c(Nc2cccc(Cl)c2C)n1` the inhibition was 1.14%. For `O=C(NS(=O)(=O)c1ccccc1Cl)c1ccc[nH]1`, the inhibition was 2.54%. Molecule `CCOc1ccc(C(C)NC(=O)Cc2ccccc2)cc1OCC` (stereo unspecified) has an inhibition of -8.29%. For `OCCNc1nc(N2CCN(Cc3ccccc3)CC2)nc2ccccc12`, the inhibition was 5.92%. Work on `OCCN1CCN(c2nc(NCc3ccco3)c3ccccc3n2)CC1` yielded an inhibition of -0.19%. Molecule `CCc1cccc(CC)c1NC(=O)CSc1nc2ccc(N3C(=O)C4C5C=CC(C5)C4C3=O)cc2s1` (stereo unspecified) has an inhibition of -11%. Molecule `CCc1cccc(CC)c1NC(=O)CSc1nc2ccc(N3C(=O)C4C(C3=O)[C@H]3C=C[C@@H]4C3)cc2s1` (stereo partly specified) has an inhibition of -9.69%. For `COc1cc(C(=O)Nc2cccc(S(=O)(=O)NCc3ccco3)c2)cc(OC)c1OC`, the inhibition was 0.68%. `COc1ccc(CCC(C)NC(=O)CCc2ccccc2)c(OC)c1` (stereo unspecified) gave an inhibition of 4.05%. `COc1cc(/C=N/NC(=O)c2csc3c2CCCC3)ccc1OCCN1CCOCC1` gave an inhibition of -0.72%. Molecule `COc1cc(/C=N/NC(=O)c2cc3ccccc3cc2O)ccc1OCCN1CCCCC1` has an inhibition of 9.28%. With `COc1ccccc1CNC(=O)CN1CCN(S(=O)(=O)c2cccs2)CC1` the inhibition was -5.5%. With `CSCCC(NS(=O)(=O)c1ccc(Cl)cc1)C(=O)OCC(=O)NC1CCCCC1` (stereo unspecified) the inhibition was 1.43%. For `COc1ccc(NC2=NC(C)(C)CS2)cc1`, the inhibition was -0.92%. Work on `Cc1ccc(C(=O)CNc2ccc(Br)cc2)cc1` yielded an inhibition of 2.6%. In the case of `Cc1ccc(C(=O)CCNc2ccc(Br)cc2)o1`, the inhibition is reported as -5.24%. With `CC12CCC(C(=O)Nc3cccc4ccccc34)(C1Br)C2(C)C` (stereo unspecified) the inhibition was 5.17%. `CCOc1ccc(-c2cnc(SCC(N)=O)nc2N)cc1` gave an inhibition of 62.7%. Work on `CCCCOc1ccc(-c2nc(SCC(N)=O)n[nH]2)cc1` yielded an inhibition of 48.6%. `CCC1(c2ccc(F)cc2)NC(=O)N(CC(=O)N2c3ccccc3NC(=O)C2(C)C)C1=O` (stereo unspecified) gave an inhibition of 1.45%. Molecule `CCOc1ccc(-n2c(Cc3ccccc3)nnc2SCc2c(C)noc2C)cc1` has an inhibition of -5.75%. Work on `COc1cc(-c2nc3ccc4ccccc4c3c3c2CCC3)ccc1O` yielded an inhibition of -4%. Work on `Oc1ccc(-c2nc3ccc4ccccc4c3c3c2CCC3)cc1O` yielded an inhibition of -2.27%. Work on `Cc1ccccc1NC(=O)CN1C(=O)NC2(CCc3ccccc32)C1=O` (stereo unspecified) yielded an inhibition of 8.44%. Work on `Oc1ccc(Nc2ccnc3cc(Cl)ccc23)cc1` yielded an inhibition of 7.94%. In the case of `CC/C(=N\Nc1ccnc2cc(Cl)ccc12)c1ccc(O)cc1`, the inhibition is reported as 9.75%. `C/C(=N/Nc1ccnc2cc(Cl)ccc12)c1ccc(N)cc1` gave an inhibition of -2.9%. `Clc1ccc2c(NNc3ccccc3Cl)ccnc2c1` gave an inhibition of 64.1%. `COc1ccc(OC2C(=O)N(Cc3ccc(F)cc3)C2c2cc(OC)c(OC)c(OC)c2)cc1` (stereo unspecified) showed an inhibition of 20.5%. For `COc1ccc(S(=O)(=O)Cc2ccc(C(=O)NC3CCC(C)CC3)o2)cc1` (stereo unspecified), the inhibition was 1.75%. For `Cc1ccc(C(=O)CSc2nnc3n2CCCCC3)s1`, the inhibition was -7.99%. With `COCCCNC(=O)Nc1ccc2c(c1)N(C)C(=O)CS2` the inhibition was 1.24%. `O=C(CN(CCc1ccccc1)C(=O)CNS(=O)(=O)c1ccc(F)cc1)NCc1ccco1` showed an inhibition of 1.92%. For `CCCCN1CCNC[C@@H]1c1ccccc1`, the inhibition was -9.81%. `CCOC1OC(=O)C(Cl)=C1Nc1cc(C)ccc1C` (stereo unspecified) gave an inhibition of -3.33%. Molecule `CCOC1OC(=O)C(Cl)=C1Nc1ccc(C)cc1C` (stereo unspecified) has an inhibition of 9.67%. With `Cc1ccc(NC(=O)C2CCN(C(=O)[C@@H]3Cc4ccccc4CN3)CC2)cc1` the inhibition was 9.95%. Work on `O=C(COC(=O)c1cc2ccccc2oc1=O)Nc1cccc(S(=O)(=O)N2CCCCCC2)c1` yielded an inhibition of -4.32%. `CCOC(=O)Cc1csc(NC(=O)CSc2nnnn2-c2ccc(F)cc2)n1` showed an inhibition of -5.86%. Molecule `CCOC(=O)c1sc(NC(=O)CN2C(=O)NC3(CC(C)CC(C)(C)C3)C2=O)c(C(=O)OCC)c1C` (stereo unspecified) has an inhibition of 5.68%. `CCc1nnc(NC(=O)CN2C(=O)NC3(CC(C)CC(C)(C)C3)C2=O)s1` (stereo unspecified) showed an inhibition of -0.6%. For `CSCC[C@H](NC(=O)c1cccc(S(=O)(=O)N2CCN(C)CC2)c1)c1nc2ccccc2[nH]1`, the inhibition was -7.51%. For `CC(C(=O)Nc1ccc2c(c1)OCCO2)n1nnc(-c2ccccc2)n1` (stereo unspecified), the inhibition was 0.15%. In the case of `Cc1nc(C)c(CCNC(=O)c2ccccc2Br)s1`, the inhibition is reported as -5.7%. `Cc1ccc(NC(=S)N/N=C2\CCCCC2C)cc1` (stereo unspecified) gave an inhibition of 5.06%. `CC1CCCC/C1=N\NC(=S)Nc1ccccc1` (stereo unspecified) showed an inhibition of 0.51%. `O=C(NCCc1ccccc1)C(=O)NN=C1CCCC1` gave an inhibition of -3.67%. In the case of `S=C(NC1CCCCC1)N1CCN(Cc2ccccc2)CC1`, the inhibition is reported as -15.7%. For `S=C(Nc1ccccc1)NC1CCN(Cc2ccccc2)CC1`, the inhibition was -9.83%. Molecule `O=C(CC(=O)NN=C1CCCC1)NCCc1ccccc1` has an inhibition of 4.48%. `Cc1cccc(C)c1NC(=S)NCCc1ccccn1` gave an inhibition of 3.14%. In the case of `CC1(C)C[C@H](O)[C@@]23C[C@@H](OC2=O)[C@]2(C)C(=CCC4[C@@]5(C)CC[C@H](O)C(C)(C)C5CC[C@]42C)[C@@H]3C1` (stereo partly specified), the inhibition is reported as 3.65%. With `CCOC(=O)c1cc(CC)sc1NC(=O)COC(=O)C1CCC1` the inhibition was -15.8%. Work on `Cc1cccc(C)c1NC(=O)CN1N=NC2C(=O)N(c3cccc(Cl)c3)C(=O)C21` (stereo unspecified) yielded an inhibition of 2.55%. Molecule `CN(C)S(=O)(=O)c1cccc(NC(=O)CSc2nc3ccccc3[nH]2)c1` has an inhibition of -2.08%. With `O=C(Nc1nnc(C2CC2)s1)c1cncc(Br)c1` the inhibition was 5.39%. `COc1ccc(CNC(=O)C(=O)NCCC2CCCCN2S(=O)(=O)c2cccs2)cc1` (stereo unspecified) showed an inhibition of 5.17%. With `COc1ccc(CCNC(=O)C(=O)NCC2OCCN2S(=O)(=O)c2ccc(C)cc2)cc1OC` (stereo unspecified) the inhibition was -6.63%. For `Cc1ccc(NC(=O)N2CCCC2C(=O)NCC2CCCCC2)cc1` (stereo unspecified), the inhibition was 5.67%. For `Cc1cc(C(=O)N/N=C/c2ccc(-c3ccc(C)c(Cl)c3)o2)n[nH]1`, the inhibition was 42.8%. `Clc1ccc(Cl)c(-c2ccc(/C=N/c3ncn[nH]3)o2)c1` showed an inhibition of 8.33%.
